This is a sample that favours compounds with a hit; in the whole collection about 17% have one here.
HepG2 viability: qHTS for Inhibitors of TGF-b: Cytotox Counterscreen | actives 0.76% (n = 410,000) | AID 588856, 2011 | HepG2 CAGA-GFP viability, ATP luminescence, 18 h | Potency, µM (doses to about 46.1 µM), for the others: top-dose activity change, negative = cytotoxicity, usual class: cytotoxic
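HepG2 CAGA-GFP cells (1000/well, DMEM with 1% FBS) received compound, then TGF-beta at 500 pg/mL final, and were incubated 18 hours at 37 degrees C. Viability was read by CellTiter-Glo luminescence. Media-only wells were set as complete cell-killing and DMSO as no toxicity.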
ATXN2 expr inh: Primary qHTS for Inhibitors of ATXN expression; actives 0.72% (n = 360,000); Potency, µM (doses to about 57 µM), inactives show at the top dose activity change, negative = inhibition, usual class: inhibitors; HEK-293 ATXN2-luciferase reporter, luminescence, 24 h; also: % is scaled to controls: 0 for no effect and ±100 for the full control effect; nearly all actives have a fitted effect of over 55% in size
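ATXN2-luciferase reporter cells (luciferase flanked by upstream and downstream ATXN2 gene portions) were treated 24 h at 37 °C with compounds at up to 57 uM. SteadyGlo luminescence gave expression; GF-AFC fluorescence gave viability.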
TDP1 cell CPT: qHTS for Inhibitors of human tyrosyl-DNA phosphodiesterase 1 (TDP1): qHTS in cells in presence of CPT | chicken DT40 Tdp1-/-;hTDP1 cells + 20 nM CPT, ATP luminescence, 48 h | actives 12% (n = 420,000) | AID 686979, 2013 | Potency, µM (titrated, usually from 46.2 µM), inactives show at the highest dose activity change, negative = growth inhibition, most hits filed as inhibitors; also: % is scaled to controls: 0 for no effect and ±100 for the full control effect; nearly all actives have a fitted effect of over 55% in size
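Chicken DT40 Tdp1-/- cells stably complemented with human TDP1 were seeded at 400 cells/well in medium containing 20 nM camptothecin, exposed to pin-transferred compounds, and grown at 37 °C for at least 48 hr. Viability was read as ATP luminescence.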
TDP1 cell noCPT: qHTS for Inhibitors of human tyrosyl-DNA phosphodiesterase 1 (TDP1): qHTS in cells in absence of CPT; DT40 Tdp1-/- hTDP1 cells, no CPT, ATP luminescence, 48 h; Potency, µM (top dose mostly 46.2 µM), inactives show top-dose activity change, negative = growth inhibition, most hits filed as inhibitors; actives 15% (n = 420,000); AID 686978, 2013; also: % is scaled to controls: 0 for no effect and ±100 for the full control effect; nearly all actives have a fitted effect of over 55% in size
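Growth of hTDP1-complemented DT40 Tdp1-knockout cells is measured by ATP luminescence after at least 48 hr compound exposure at 37 °C, with DMSO substituting for the 20 nM CPT used in the parallel screen.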
TGFb inhibitor: qHTS for Inhibitors of TGF-b; actives 1.2% (n = 410,000); Potency, µM (series often up to 46.1 µM), inactives show top-dose activity, negative = inhibition, actives largely listed as inhibitors; HepG2 CAGA-GFP TGF-b/SMAD3 reporter, GFP fluorescence, 18 h; TGF-beta stimulated, 500 pg/mL final; also: % is scaled to controls: 0 for no effect and ±100 for the full control effect; nearly all actives have a fitted effect of over 65% in size
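Smad-responsive CAGA-GFP expression was quantified in HEPG2 cells exposed to compounds and 500 pg/mL final TGF-beta for 18 h at 37 degrees C; unstimulated wells defined full inhibition.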
S2 tox: Viability Counterscreen for Primary qHTS for Inhibitors of ATXN expression. Potency, µM (titrated, usually from 56.7 µM), actives largely listed as cytotoxic. actives 0.49% (n = 400,000). AID 651635, 2014. S2 cells (HEK-293 line with an ATXN2-luciferase reporter) viability, CellTiter-Fluor protease fluorescence, 24 h; also: nearly all actives have a fitted effect of over 40% in size
* = called active by the depositor; i = inactive; ? = inconclusive; nt = no result given; [ ] = remark or other dose. Calls follow the shape of the dose curve; as a rule, active = well fitted curve in the direction sought with a large enough effect; inconclusive = small, poorly fitted or top-dose-only effect, or another doubt; inactive = no such curve, though single readings can be large; an effect the other way counts as inactive or inconclusive. Potency is read from the fitted curve at half-maximal effect.

SMILES	HepG2 viability	ATXN2 expr inh	TDP1 cell CPT	TDP1 cell noCPT	TGFb inhibitor	S2 tox
CCN(c1ccccc1)S(=O)(=O)c1ccc(F)c(C(=O)Nc2ccc(C)cc2)c1	-6%	-26%	9.2µM*	12µM*	-48%	i
O=C1N[C@@H](c2ccccc2)COC(=O)[C@@H](Cc2ccc(F)cc2)CC/C=C/C[C@H]1CC(=O)N(CCO)Cc1ccccc1	-27%	-16%	12µM*	9.2µM*	?	?
CC(C)c1ccccc1-n1c(SCc2cc(=O)oc3ccc4ccccc4c23)nnc1-c1cccnc1	13%	?	?	15µM*	-34%	?
COc1cc(NC(=O)Nc2nc(C(N)CCc3ccccc3)cs2)cc(OC)c1OC (stereo not given)	-89%	?	?	7.3µM*	?	?
COC(=O)c1ccc(OCCN2C3=NCCN3c3ccccc32)cc1	-27%	-10%	?	?	1%	i
CSc1ccc(CN(C)Cc2nc3ccccc3c(=O)[nH]2)cc1	-2%	nt	?	15µM*	-8%	nt
CC(C)c1c(C(=O)NCC2(N3CCOCC3)CCCC2)cnn1-c1nccc(-c2cccs2)n1	nt	nt	1%[9.04 µM]	-18%	nt	i
COc1ccc(/C=C/C(=O)c2cc(F)ccc2OC(=O)c2ccccc2C)cc1OC	-77%	-12%	0.92µM*	1µM*	?	?
CC(C)c1nc2oc3c(NCCO)ncnc3c2c2c1COC(C)(C)C2	-1%	nt	-29%	?	-1%	i
Cc1cc(OC(F)F)ccc1NC(=O)Nc1ccc2c(c1)OCO2	-2%	1%	-4%	26%	-6%	i
CCCn1c(NCc2ccco2)nc2c1c(=O)n(C)c(=O)n2C	-8%	4%	?	13µM*	?	i
COc1ccccc1N1CCN(C(=O)Cn2cnc3onc(-c4ccc(F)cc4)c3c2=O)CC1	-16%	-10%	?	23µM*	0%	i
O=C(c1cccs1)N1CCN(c2nnc(-c3ccccc3)c3ccccc23)CC1	-4%	-16%	?	?	2%	i
c1ccc(-c2nnc(-c3ccccn3)c(-c3ccccn3)n2)nc1	-3%	-10%	?	?	7%	i
CCOC(=O)[C@]12CCC=C1N(Cc1ccccc1)C(=O)[C@H](CC(=O)NCCCCc1ccccc1)C2	nt	-36%	?	21µM*	nt	?
COc1ccc(-c2n[nH]c(C)c2-c2ccc(Cl)cc2)c(O)c1	-83%	-36%	-29%	?	?	i
Cc1cccc(-c2nc(SCC(=O)Nc3cccc(C(F)(F)F)c3)n3[nH]c(=O)cc3n2)c1	-32%	-23%	-5%	-6%	?	i
COc1ccc(C(=O)N2CCC2(C)C(=O)O)cc1F (stereo not given)	-5%	2%	-26%	-5%	15%	i
O=C(c1ccc(S(=O)(=O)N2CCCCC2)cc1)N(c1ccccn1)C1CCCCC1	-17%	1%	23µM*	?	-27%	i
CCOC(=O)[C@]12CCC=C1N(Cc1ccco1)C(=O)[C@H](CC(=O)NCCC(C)C)C2	nt	6%	-1%	-27%	nt	i
CC(C)CC(=O)Nc1ccccc1-c1nnn(CC(=O)N2CCOCC2)n1	7%	-10%	-17%	-10%	7%	i
COc1cccc(C(NC(C)=O)c2nc(-c3ccncc3)cs2)c1 (stereo not given)	-1%	1%	-21%	?	6%	i
CCc1sc(C(=O)Nc2nc(-c3ccccn3)cs2)cc1C	-2%	25µM*	2.9µM*	4.1µM*	-16%	i
Cc1ccccc1CNC(=O)C(=O)NCC(c1ccco1)S(=O)(=O)c1cccs1 (stereo not given)	10%	nt	?	-3%	18%	nt
Cc1onc(-c2ccccc2Cl)c1C(=O)OCC(=O)N1CCC(C)CC1	-4%	nt	?	?	3%	i
SMILES	HepG2 viability	ATXN2 expr inh	TDP1 cell CPT	TDP1 cell noCPT	TGFb inhibitor	S2 tox
O=c1c2ccccc2n(Cc2cccc(F)c2)c(=O)n1C1CCCC1	-5%	-4%	?	23µM*	-26%	i
COc1ccc(S(=O)(=O)N(C)C[C@@H]2OCCCC[C@@H](C)Oc3ccc(NS(=O)(=O)c4cccs4)cc3C(=O)N([C@H](C)CO)C[C@@H]2C)cc1	1%	-1%	?	?	-6%	i
CC(C)COc1ccc(C(=O)Nc2onc3c2CCCC3)cc1	-37%	-20%	13µM*	23µM*	1%	i
Cc1cnc(C(=O)NCc2c(C)ncc3c2CCN(C(=O)/C=C/c2cccs2)C3)cn1	nt	nt	0.0046µM*	-18%	nt	i
CN1c2ccccc2C(C)(C)C12C=Cc1cc(O)ccc1O2 (stereo not given)	-40%	-20%	13µM*	16µM*	?	?
COC(=O)c1cc(NS(=O)(=O)c2ccc(Cl)c(N3C(=O)c4ccc(C(=O)O)cc4C3=O)c2)cc(C(=O)OC)c1	-6%	3%	3%	4%	-6%	i
CNCCOc1ccccc1-c1ccccc1	-21%	-11%	-28%	?	2%	i
COc1ccc(N2C(c3cc(OC)cc(OC)c3)=Cc3ccccc3C2CC(C)=O)cc1 (stereo not given)	nt	-7%	?	16µM*	nt	?
CCOC(=O)N1CCN(C(=O)CN(c2cccc(Cl)c2)S(=O)(=O)c2ccccc2)CC1	-26%	0%	-6%	?	9%	i
C[C@H]1CN=C(N(C)C)N1CCCCc1ccccc1	-12%	-19%	?	15µM*	2%	i
CN1CCCC(CNC(=O)c2cnn(-c3nccc(-c4cccs4)n3)c2C2CC2)C1 (stereo not given)	nt	nt	-9%[9.04 µM]	-16%	nt	i
COc1cccc(Oc2cnc(N)nc2-c2ccc(OC)cc2O)c1	1%	-10%	2.9µM*	2.3µM*	-7%	i

High-throughput results: PubChem, National Center for Advancing Translational Sciences (NCATS)
